Data as given in paper PMC4336329 (PLoS ONE, 2015).
In all, about 310,000 compounds went through this assay and about 14,000 (4.5%) showed an effect of 50% or more. The effect is printed as a negative number. Shown is part of a subset that was picked to be rich in strong results.

target: human ether-à-go-go-related gene (hERG) potassium channel (human, UniProt Q12809); test: primary screen, population patch clamp on CHO cells stably expressing hERG; higher = less effect of the substance
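Also: peak tail current of the secondary pulse compared with the same well before compound.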

human ether-à-go-go-related gene (hERG) potassium channel, sequence (Q12809 whole entry, looked up): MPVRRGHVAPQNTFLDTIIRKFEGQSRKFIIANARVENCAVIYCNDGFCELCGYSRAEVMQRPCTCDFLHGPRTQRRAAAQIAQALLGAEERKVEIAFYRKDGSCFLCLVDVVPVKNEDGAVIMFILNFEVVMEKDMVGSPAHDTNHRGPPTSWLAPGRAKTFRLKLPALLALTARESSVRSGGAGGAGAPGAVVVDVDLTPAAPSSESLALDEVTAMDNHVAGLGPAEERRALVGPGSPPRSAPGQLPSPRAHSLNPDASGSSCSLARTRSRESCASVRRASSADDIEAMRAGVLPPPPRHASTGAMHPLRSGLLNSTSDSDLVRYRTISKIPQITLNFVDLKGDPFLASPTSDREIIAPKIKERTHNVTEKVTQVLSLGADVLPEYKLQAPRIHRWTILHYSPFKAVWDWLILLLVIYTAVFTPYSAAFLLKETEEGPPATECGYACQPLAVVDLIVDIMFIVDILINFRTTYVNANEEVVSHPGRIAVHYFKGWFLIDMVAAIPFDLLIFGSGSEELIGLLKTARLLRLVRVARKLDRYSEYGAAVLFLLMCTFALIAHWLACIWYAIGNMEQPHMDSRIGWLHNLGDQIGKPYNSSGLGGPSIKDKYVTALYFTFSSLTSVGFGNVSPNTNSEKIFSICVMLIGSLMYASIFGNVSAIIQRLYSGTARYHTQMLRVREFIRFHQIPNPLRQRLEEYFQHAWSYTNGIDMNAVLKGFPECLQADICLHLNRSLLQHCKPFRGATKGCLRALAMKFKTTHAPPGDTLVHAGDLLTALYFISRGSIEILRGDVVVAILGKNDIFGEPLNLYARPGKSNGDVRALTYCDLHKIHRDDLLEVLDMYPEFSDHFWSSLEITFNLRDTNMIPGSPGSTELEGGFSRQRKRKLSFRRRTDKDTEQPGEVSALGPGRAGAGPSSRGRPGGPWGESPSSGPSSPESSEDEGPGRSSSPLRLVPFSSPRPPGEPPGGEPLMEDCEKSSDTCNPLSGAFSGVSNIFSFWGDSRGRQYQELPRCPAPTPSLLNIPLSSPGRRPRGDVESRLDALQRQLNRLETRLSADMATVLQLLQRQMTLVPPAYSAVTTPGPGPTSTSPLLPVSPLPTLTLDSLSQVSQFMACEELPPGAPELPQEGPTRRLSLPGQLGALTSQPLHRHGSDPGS

Point of comparison: `CC(C)C(NC(=O)c1ccccc1Br)c1ccccc1` (stereo not shown), “hERG current change (%, negative = inhibition) at 10uM” value 11.2%. Against it:
- Cc1cc(/C=N/NC(=O)c2nn(C)cc2Cl)c(C)n1-c1cccc(Br)c1 — lower, 8.09%
- Nc1nonc1-n1nncc1-c1ccccc1 — lower, 1.98%
- CCN(Cc1ccccc1)C(=O)COC(=O)CNC(=O)c1ccc(C)s1 — lower, 1.42%
- CSc1ccc(/C=N\Nc2nncn2N)cc1.Cl — lower, 10.9%
- CCOC(=O)c1sc(NC(=O)COc2ccc3c(c2)OCO3)nc1C — lower, 7.47%
- CCCCOP(=O)(OCCCC)/C(C#N)=C(/C)O — higher, 13.1%
- CC(=O)n1cc([C@H]2C=C(C(=O)NCc3ccccc3)O[C@@H](OCc3ccc(CO)cc3)C2)c2ccccc21 — higher, 15.6%
- CC(=O)n1cc([C@H]2C=C(C(=O)O)O[C@@H](OCCCCO)C2)c2ccccc21 — lower, 0.0595%
- CC(=O)n1cc([C@@H]2C=C(C(=O)NCc3ccccc3)O[C@H](OCc3ccc(CO)cc3)C2)c2ccccc21 — lower, -26.6%
- CC(=O)n1cc([C@H]2C=C(C(=O)NCc3ccccc3)O[C@@H](OCCCCO)C2)c2ccccc21 — lower, -62%
- C#CCNC(=O)C1=C[C@@H](c2cn(C(C)=O)c3ccccc23)C[C@@H](OCCCCO)O1 — lower, -40.1%
- CC(=O)n1cc([C@H]2C=C(C(=O)Nc3ccccc3)O[C@@H](OCCCCO)C2)c2ccccc21 — lower, -25%
- CC(=O)n1cc([C@@H]2C=C(C(=O)Nc3ccccc3)O[C@H](OCCCCO)C2)c2ccccc21 — lower, -54.5%
- C=CCOC(=O)C1=C[C@H](c2cn(C(C)=O)c3ccccc23)C[C@H](OCCCCO)O1 — lower, -38.7%
- CC(=O)n1cc([C@@H]2C=C(C(=O)NCc3ccccc3)O[C@H](OCCCCO)C2)c2ccccc21 — lower, -78.3%
- COc1ccc2cc(CN(CC3CCCO3)S(=O)(=O)c3ccccc3Cl)c(=O)[nH]c2c1 (stereo not shown) — lower, -36.7%
- O=C(/C=C/Nc1ccc(F)c(Cl)c1)c1ccco1 — lower, -0.57%
- O=C(NCCCN1CCCC1=O)c1ccc(OCc2ccccc2)cc1 — lower, -12.9%
- O=C(NCCCN1CCCC1=O)c1cc(-c2ccc3c(c2)OCO3)nc2ccccc12 — lower, -4.06%
- COc1ccc(-c2cc(C(=O)NCCCN3CCCC3=O)c3ccccc3n2)cc1 — lower, -12%
- COc1cc(C(=O)NCCCN2CCCC2=O)cc(Br)c1OCc1ccccc1 — lower, -50.7%
- COc1ccc(-c2cc(C(=O)NCCCN3CCCC3=O)c3ccccc3n2)cc1OC — lower, -64.7%
- COc1cc(C(=O)NCCCN2CCCC2=O)cc(OC)c1OC — lower, -2.96%
- CCN(CC)S(=O)(=O)c1ccc(-c2cn3cc(Cl)ccc3n2)cc1 — lower, 2.07%
- COc1ccc(-n2c3c(c(=O)[nH]c2=O)C(NC(=O)c2ccncc2)(C(F)(F)F)C(=O)N3)cc1 (stereo not shown) — higher, 18.1%
- CCc1cc2c(Sc3nc4ccccc4s3)ncnc2s1 — higher, 16.9%
- Cc1cc(C)cc(NC(=O)CCCSc2nc3ccccc3[nH]2)c1 — lower, -2.7%
- Cn1c(=O)c2c(ncn2CC(=O)OCC(=O)NC2CCCc3ccccc32)n(C)c1=O (stereo not shown) — lower, 2.36%
- COc1cc(NC(=O)c2cccc3c2C(=O)N(Cc2cccnc2)C3)cc(OC)c1OC — lower, -79.2%
- COC(CNC(=O)c1cccc2c1C(=O)N(Cc1cccnc1)C2)OC — lower, -15.3%
- COc1ccccc1CNC(=O)c1cccc2c1C(=O)N(Cc1cccnc1)C2 — lower, -70.1%
- O=C(NCc1cccnc1)c1cccc2c1C(=O)N(Cc1cccnc1)C2 — lower, -11%
- CCOc1ccc(NC(=O)c2cccc3c2C(=O)N(Cc2cccnc2)C3)cc1 — lower, -22%
- O=C(Nc1ccc2c(c1)OCO2)c1cccc2c1C(=O)N(Cc1cccnc1)C2 — lower, -47%
- COc1ccc(CNC(=O)c2cccc3c2C(=O)N(Cc2cccnc2)C3)cc1 — lower, -38.6%
- COCCN1Cc2cccc(C(=O)NCc3cccnc3)c2C1=O — lower, 3.96%
- O=C(NCc1ccc(F)cc1)c1cccc2c1C(=O)N(Cc1cccnc1)C2 — lower, -61.8%
- O=C(CC(Sc1n[nH]c(-c2ccccc2)n1)c1ccccc1)NCc1ccccc1 (stereo not shown) — lower, -16%
- Cc1ccc2sc(N(CCN(C)C)C(=O)/C=C/c3cccs3)nc2c1C.Cl — higher, 11.8%
- COc1ccccc1C(=O)OCC(=O)Nc1cc(S(=O)(=O)N2CCOCC2)ccc1N1CCCC1 — lower, -7.82%
- O=C(NCC(=O)N1CCCC1C(=O)O)OC1CCCCC1 (stereo not shown) — lower, -6.8%
- Cc1cccc(-c2noc(-c3ccno3)n2)c1 — lower, -53%
- Cc1ccc(-c2noc(-c3ccno3)n2)cc1 — lower, 9.19%
- Cc1cccc(-c2noc(-c3ccc(F)cc3)n2)c1 — higher, 15.1%
- COc1ccccc1C(CNC(=O)CNC(=O)c1ccc(C)c(C)c1)N1CCCC1 (stereo not shown) — lower, -6.27%
- Cc1noc(C)c1CSc1nnc(-c2ccccc2)n1Cc1ccco1 — lower, -21.9%
- O=C(CSc1nnc(-c2cccnc2)n1Cc1ccco1)N1c2ccccc2Sc2ccccc21 — lower, -33.7%
- c1ccc(-c2nnc(CSc3nnc(-c4ccncc4)n3Cc3ccco3)o2)cc1 — lower, -29.8%
- C(=C\c1ccccc1)/CSc1nnc(-c2ccncc2)n1Cc1ccco1 — lower, -63.9%
- C(=C\c1ccccc1)/CSc1nnc(-c2cccnc2)n1Cc1ccco1 — lower, -70.8%
- C(=C\c1ccccc1)/CSc1nnc(-c2ccccc2)n1Cc1ccco1 — lower, -74.7%
- Nn1c(SC/C=C/c2ccccc2)nnc1-c1cccnc1 — higher, 23.4%
- Clc1ccc(-n2c(SC/C=C/c3ccccc3)nnc2-c2cccnc2)cc1 — lower, -50.3%
- Nn1c(SC/C=C/c2ccccc2)nnc1-c1ccncc1 — lower, -8.06%
- Cn1c(SC/C=C/c2ccccc2)nnc1-c1ccco1 — lower, -27.1%
- O=C(O)CCSc1nnc(-c2cccnc2)n1-c1ccccc1 — the same, 11.2%
- CCSc1nnc(-c2cccnc2)n1Cc1ccco1 — lower, -7.73%
